Test results published in publication PMC7862700, “An all-to-all approach to the identification of sequence-specific readers for epigenetic DNA modifications on cytosine”.

Legend:
Assay in all cases: DAPPL (digital affinity profiling via proximity ligation, sequencing); 10 mM Tris-HCl pH 7.5, 50 mM NaCl, 1 mM DTT, 4% glycerol, room temperature, 30 min; GST-TFs on glutathione beads, 16-mer random dsDNA library, 0.1% formaldehyde crosslink after washing; high values mean tight binding
Settings in all cases: protein: recombinant; tags: N-terminal GST; dsDNA, one strand shown
FLI1 = target: T1, FLI1 (Homo sapiens, UniProt Q01543 1-452)
T1 sequence: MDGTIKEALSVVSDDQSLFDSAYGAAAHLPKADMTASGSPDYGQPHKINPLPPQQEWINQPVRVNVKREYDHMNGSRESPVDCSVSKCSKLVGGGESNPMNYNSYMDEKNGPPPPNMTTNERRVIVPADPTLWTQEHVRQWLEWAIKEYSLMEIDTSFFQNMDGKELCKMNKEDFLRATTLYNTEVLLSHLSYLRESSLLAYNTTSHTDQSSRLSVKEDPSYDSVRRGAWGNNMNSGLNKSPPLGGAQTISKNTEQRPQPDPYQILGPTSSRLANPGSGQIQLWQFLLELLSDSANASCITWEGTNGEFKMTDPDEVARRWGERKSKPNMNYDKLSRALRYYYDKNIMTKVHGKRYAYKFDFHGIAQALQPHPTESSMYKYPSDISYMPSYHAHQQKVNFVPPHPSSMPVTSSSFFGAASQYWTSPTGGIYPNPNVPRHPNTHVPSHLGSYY
Outline: (§1)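 Beads coated with glutathione captured GST-fused human transcription factors that had been expressed in yeast, and the factors were then given DNA barcodes and pooled with a tag-only sample. The pools were incubated with 200 nmole of a random double-stranded 16-mer DNA library in Tris/NaCl/DTT/glycerol buffer for 30 min at room temperature, washed, crosslinked with 0.1% formaldehyde and proximity-ligated with BsaI/T4 ligase at 37 °C for 1 h. PCR amplification and Illumina NextSeq500 sequencing came last. Binding signal is each hexamer's read frequency for a factor divided by its frequency for the tag-only sample.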

ELK1 = target: T2, ELK1 (Homo sapiens, UniProt P19419 1-428)
T2 sequence: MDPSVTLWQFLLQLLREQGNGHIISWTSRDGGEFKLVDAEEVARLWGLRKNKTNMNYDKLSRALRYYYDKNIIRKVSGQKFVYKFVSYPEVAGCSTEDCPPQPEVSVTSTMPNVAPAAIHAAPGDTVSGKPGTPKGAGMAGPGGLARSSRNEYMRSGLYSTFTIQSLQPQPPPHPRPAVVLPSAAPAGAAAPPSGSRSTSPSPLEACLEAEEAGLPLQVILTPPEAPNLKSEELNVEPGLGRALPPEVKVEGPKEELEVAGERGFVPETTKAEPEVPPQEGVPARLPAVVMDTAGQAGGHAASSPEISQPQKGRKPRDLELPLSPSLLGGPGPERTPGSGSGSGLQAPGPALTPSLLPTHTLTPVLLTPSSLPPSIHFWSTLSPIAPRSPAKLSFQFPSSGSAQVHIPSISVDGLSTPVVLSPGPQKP
Outline: as §1

GABPA = target: T3, GABPA (Homo sapiens, UniProt Q06546 1-454)
T3 sequence: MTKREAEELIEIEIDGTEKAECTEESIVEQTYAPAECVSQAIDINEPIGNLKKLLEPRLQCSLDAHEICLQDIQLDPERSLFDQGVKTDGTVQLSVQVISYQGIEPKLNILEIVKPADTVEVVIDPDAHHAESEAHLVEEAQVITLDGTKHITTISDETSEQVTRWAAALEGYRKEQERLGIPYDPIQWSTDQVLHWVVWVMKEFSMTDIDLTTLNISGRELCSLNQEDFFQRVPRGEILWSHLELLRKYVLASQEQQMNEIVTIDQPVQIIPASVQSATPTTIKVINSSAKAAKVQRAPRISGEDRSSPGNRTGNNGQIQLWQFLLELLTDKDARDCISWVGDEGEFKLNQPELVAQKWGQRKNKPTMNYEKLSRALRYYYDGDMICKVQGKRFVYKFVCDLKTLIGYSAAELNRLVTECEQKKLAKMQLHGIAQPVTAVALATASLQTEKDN
Outline: as §1

ERG = target: T4, ERG (Homo sapiens, UniProt P11308 1-479)
T4 sequence: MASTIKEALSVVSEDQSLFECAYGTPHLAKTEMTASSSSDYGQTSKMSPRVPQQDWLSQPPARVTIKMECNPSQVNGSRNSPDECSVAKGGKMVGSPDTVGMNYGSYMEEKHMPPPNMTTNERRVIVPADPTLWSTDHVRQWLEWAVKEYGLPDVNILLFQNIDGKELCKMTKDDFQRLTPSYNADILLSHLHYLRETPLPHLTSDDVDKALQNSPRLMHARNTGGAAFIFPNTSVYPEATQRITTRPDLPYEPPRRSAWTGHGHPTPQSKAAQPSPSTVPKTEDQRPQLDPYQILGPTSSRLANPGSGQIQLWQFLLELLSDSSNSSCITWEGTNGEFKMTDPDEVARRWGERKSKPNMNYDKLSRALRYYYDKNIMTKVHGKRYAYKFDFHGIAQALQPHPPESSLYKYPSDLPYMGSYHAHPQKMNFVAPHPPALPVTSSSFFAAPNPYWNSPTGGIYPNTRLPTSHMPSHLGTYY
Outline: as §1

ELF1 = ELF1 (Homo sapiens, UniProt P32519 1-619)
Outline: as §1

EHF = target: T5, EHF (Homo sapiens, UniProt Q9NZC4 1-300)
T5 sequence: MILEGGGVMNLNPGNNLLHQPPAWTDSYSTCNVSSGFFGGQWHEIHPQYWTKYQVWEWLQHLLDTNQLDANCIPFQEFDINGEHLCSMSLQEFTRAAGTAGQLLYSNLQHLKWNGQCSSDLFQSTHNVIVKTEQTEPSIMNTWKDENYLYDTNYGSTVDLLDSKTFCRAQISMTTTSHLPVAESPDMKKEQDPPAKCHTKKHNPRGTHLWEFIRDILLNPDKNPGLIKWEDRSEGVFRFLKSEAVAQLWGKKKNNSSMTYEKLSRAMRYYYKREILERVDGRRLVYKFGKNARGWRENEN
Outline: as §1

SPI1 = SPI1 (Homo sapiens, UniProt P17947 1-270)
Outline: as §1

SPIB = SPIB (Homo sapiens, UniProt Q01892 1-262)
Outline: as §1

ELK3 = target: T6, ELK3 (Homo sapiens, UniProt P41970 1-407)
T6 sequence: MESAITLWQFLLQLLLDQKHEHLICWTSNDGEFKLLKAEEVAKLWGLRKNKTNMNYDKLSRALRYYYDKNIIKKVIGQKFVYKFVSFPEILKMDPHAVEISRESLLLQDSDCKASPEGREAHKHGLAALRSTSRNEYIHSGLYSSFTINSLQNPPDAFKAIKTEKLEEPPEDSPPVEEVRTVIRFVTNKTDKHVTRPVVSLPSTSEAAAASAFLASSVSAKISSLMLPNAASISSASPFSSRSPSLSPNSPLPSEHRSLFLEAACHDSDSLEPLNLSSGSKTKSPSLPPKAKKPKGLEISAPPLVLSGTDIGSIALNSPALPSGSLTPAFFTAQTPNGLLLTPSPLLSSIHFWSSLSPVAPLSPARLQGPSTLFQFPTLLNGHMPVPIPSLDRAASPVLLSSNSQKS
Outline: as §1

Chain of ELF1 (P32519 whole entry): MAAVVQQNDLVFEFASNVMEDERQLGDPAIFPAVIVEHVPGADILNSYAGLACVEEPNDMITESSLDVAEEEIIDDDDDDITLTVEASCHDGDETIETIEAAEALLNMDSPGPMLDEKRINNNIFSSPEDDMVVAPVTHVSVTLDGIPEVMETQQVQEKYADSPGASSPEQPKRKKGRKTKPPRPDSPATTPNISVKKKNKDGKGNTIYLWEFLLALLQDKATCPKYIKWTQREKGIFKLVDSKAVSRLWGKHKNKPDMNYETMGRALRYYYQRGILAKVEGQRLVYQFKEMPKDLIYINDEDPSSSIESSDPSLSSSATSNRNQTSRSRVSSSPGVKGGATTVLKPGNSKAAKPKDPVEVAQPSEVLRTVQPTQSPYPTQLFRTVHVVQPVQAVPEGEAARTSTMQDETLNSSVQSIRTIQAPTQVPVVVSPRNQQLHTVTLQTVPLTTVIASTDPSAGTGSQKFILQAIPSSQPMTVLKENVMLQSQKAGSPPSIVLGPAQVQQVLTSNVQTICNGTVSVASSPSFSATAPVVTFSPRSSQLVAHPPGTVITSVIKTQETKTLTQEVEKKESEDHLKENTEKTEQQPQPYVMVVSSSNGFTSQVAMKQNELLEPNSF
Chain of SPIB (Q01892 whole entry): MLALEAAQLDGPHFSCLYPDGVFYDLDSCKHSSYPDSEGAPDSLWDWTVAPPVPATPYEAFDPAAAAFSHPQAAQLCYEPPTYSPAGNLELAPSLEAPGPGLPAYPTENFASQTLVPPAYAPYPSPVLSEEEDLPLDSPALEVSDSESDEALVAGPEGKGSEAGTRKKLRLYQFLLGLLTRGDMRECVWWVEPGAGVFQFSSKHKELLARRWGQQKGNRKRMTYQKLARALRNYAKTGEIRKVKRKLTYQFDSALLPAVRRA

| Sequence | binding signal (FLI1) | binding signal (ELK1) | binding signal (GABPA) | binding signal (ERG) | binding signal (ELF1) | binding signal (EHF) | binding signal (SPI1) | binding signal (SPIB) | binding signal (ELK3) |
| --- | --- | --- | --- | --- | --- | --- | --- | --- | --- |
| CGATAT | 1.14 fold enrichment (6-mer frequency, TF over GST control) | 1.03 fold enrichment (6-mer frequency, TF over GST control) | 1.08 fold enrichment (6-mer frequency, TF over GST control) | 1.03 fold enrichment (6-mer frequency, TF over GST control) | 1.12 fold enrichment (6-mer frequency, TF over GST control) | 1.1 fold enrichment (6-mer frequency, TF over GST control) | 1.03 fold enrichment (6-mer frequency, TF over GST control) | 1.02 fold enrichment (6-mer frequency, TF over GST control) | 1.06 fold enrichment (6-mer frequency, TF over GST control) |
| GAAGCT | 1.62 fold enrichment (6-mer frequency, TF over GST control) | 1.7 fold enrichment (6-mer frequency, TF over GST control) | 1.52 fold enrichment (6-mer frequency, TF over GST control) | 1.64 fold enrichment (6-mer frequency, TF over GST control) | 1.44 fold enrichment (6-mer frequency, TF over GST control) | 1.69 fold enrichment (6-mer frequency, TF over GST control) | 1.63 fold enrichment (6-mer frequency, TF over GST control) | 1.64 fold enrichment (6-mer frequency, TF over GST control) | 1.66 fold enrichment (6-mer frequency, TF over GST control) |
| GAAGAA | 1.03 fold enrichment (6-mer frequency, TF over GST control) | 1.11 fold enrichment (6-mer frequency, TF over GST control) | 1.14 fold enrichment (6-mer frequency, TF over GST control) | 1.19 fold enrichment (6-mer frequency, TF over GST control) | 1.12 fold enrichment (6-mer frequency, TF over GST control) | 1.14 fold enrichment (6-mer frequency, TF over GST control) | 1.13 fold enrichment (6-mer frequency, TF over GST control) | 1.03 fold enrichment (6-mer frequency, TF over GST control) | 1.13 fold enrichment (6-mer frequency, TF over GST control) |
| AAAGGG | 1.21 fold enrichment (6-mer frequency, TF over GST control) | 1.11 fold enrichment (6-mer frequency, TF over GST control) | 1.22 fold enrichment (6-mer frequency, TF over GST control) | 1.12 fold enrichment (6-mer frequency, TF over GST control) | 1.09 fold enrichment (6-mer frequency, TF over GST control) | 1.2 fold enrichment (6-mer frequency, TF over GST control) | 1.68 fold enrichment (6-mer frequency, TF over GST control) | 1.19 fold enrichment (6-mer frequency, TF over GST control) | 1.1 fold enrichment (6-mer frequency, TF over GST control) |
| TGCCTG | 1.17 fold enrichment (6-mer frequency, TF over GST control) | 1.27 fold enrichment (6-mer frequency, TF over GST control) | 1.32 fold enrichment (6-mer frequency, TF over GST control) | 1.32 fold enrichment (6-mer frequency, TF over GST control) | 1.33 fold enrichment (6-mer frequency, TF over GST control) | 1.36 fold enrichment (6-mer frequency, TF over GST control) | 1.26 fold enrichment (6-mer frequency, TF over GST control) | 1.29 fold enrichment (6-mer frequency, TF over GST control) | 1.59 fold enrichment (6-mer frequency, TF over GST control) |
| CCGTCC | 1.37 fold enrichment (6-mer frequency, TF over GST control) | 1.37 fold enrichment (6-mer frequency, TF over GST control) | 1.29 fold enrichment (6-mer frequency, TF over GST control) | 1.42 fold enrichment (6-mer frequency, TF over GST control) | 1.37 fold enrichment (6-mer frequency, TF over GST control) | 1.42 fold enrichment (6-mer frequency, TF over GST control) | 1.21 fold enrichment (6-mer frequency, TF over GST control) | 1.25 fold enrichment (6-mer frequency, TF over GST control) | 1.39 fold enrichment (6-mer frequency, TF over GST control) |
| GCGTTC | 1.07 fold enrichment (6-mer frequency, TF over GST control) | 1.06 fold enrichment (6-mer frequency, TF over GST control) | 1.08 fold enrichment (6-mer frequency, TF over GST control) | 1.03 fold enrichment (6-mer frequency, TF over GST control) | 1.12 fold enrichment (6-mer frequency, TF over GST control) | 1.06 fold enrichment (6-mer frequency, TF over GST control) | 1.08 fold enrichment (6-mer frequency, TF over GST control) | 1.12 fold enrichment (6-mer frequency, TF over GST control) | 1.13 fold enrichment (6-mer frequency, TF over GST control) |
